Data published in the supplement of paper PMC11732987, “Enantioselective OTUD7B fragment discovery through chemoproteomics screening and high-throughput optimisation” (Communications Chemistry, 2025).

How the values were obtained:
Experiment in all cases: log2 ratio of Biotin-Ahx-Ub-VS probe labelling (fragment/DMSO); higher = less target engagement (more negative = stronger competition), active = hit call of the paper (q ≤ 0.05, log2 ratio ≤ -1)
Settings in all cases: compound concentration: 200 uM; treatment time: 3 h
USP34 = USP34 (UniProt Q70CQ2)
USP34, sequence (Q70CQ2 whole entry, the tested form may be a part): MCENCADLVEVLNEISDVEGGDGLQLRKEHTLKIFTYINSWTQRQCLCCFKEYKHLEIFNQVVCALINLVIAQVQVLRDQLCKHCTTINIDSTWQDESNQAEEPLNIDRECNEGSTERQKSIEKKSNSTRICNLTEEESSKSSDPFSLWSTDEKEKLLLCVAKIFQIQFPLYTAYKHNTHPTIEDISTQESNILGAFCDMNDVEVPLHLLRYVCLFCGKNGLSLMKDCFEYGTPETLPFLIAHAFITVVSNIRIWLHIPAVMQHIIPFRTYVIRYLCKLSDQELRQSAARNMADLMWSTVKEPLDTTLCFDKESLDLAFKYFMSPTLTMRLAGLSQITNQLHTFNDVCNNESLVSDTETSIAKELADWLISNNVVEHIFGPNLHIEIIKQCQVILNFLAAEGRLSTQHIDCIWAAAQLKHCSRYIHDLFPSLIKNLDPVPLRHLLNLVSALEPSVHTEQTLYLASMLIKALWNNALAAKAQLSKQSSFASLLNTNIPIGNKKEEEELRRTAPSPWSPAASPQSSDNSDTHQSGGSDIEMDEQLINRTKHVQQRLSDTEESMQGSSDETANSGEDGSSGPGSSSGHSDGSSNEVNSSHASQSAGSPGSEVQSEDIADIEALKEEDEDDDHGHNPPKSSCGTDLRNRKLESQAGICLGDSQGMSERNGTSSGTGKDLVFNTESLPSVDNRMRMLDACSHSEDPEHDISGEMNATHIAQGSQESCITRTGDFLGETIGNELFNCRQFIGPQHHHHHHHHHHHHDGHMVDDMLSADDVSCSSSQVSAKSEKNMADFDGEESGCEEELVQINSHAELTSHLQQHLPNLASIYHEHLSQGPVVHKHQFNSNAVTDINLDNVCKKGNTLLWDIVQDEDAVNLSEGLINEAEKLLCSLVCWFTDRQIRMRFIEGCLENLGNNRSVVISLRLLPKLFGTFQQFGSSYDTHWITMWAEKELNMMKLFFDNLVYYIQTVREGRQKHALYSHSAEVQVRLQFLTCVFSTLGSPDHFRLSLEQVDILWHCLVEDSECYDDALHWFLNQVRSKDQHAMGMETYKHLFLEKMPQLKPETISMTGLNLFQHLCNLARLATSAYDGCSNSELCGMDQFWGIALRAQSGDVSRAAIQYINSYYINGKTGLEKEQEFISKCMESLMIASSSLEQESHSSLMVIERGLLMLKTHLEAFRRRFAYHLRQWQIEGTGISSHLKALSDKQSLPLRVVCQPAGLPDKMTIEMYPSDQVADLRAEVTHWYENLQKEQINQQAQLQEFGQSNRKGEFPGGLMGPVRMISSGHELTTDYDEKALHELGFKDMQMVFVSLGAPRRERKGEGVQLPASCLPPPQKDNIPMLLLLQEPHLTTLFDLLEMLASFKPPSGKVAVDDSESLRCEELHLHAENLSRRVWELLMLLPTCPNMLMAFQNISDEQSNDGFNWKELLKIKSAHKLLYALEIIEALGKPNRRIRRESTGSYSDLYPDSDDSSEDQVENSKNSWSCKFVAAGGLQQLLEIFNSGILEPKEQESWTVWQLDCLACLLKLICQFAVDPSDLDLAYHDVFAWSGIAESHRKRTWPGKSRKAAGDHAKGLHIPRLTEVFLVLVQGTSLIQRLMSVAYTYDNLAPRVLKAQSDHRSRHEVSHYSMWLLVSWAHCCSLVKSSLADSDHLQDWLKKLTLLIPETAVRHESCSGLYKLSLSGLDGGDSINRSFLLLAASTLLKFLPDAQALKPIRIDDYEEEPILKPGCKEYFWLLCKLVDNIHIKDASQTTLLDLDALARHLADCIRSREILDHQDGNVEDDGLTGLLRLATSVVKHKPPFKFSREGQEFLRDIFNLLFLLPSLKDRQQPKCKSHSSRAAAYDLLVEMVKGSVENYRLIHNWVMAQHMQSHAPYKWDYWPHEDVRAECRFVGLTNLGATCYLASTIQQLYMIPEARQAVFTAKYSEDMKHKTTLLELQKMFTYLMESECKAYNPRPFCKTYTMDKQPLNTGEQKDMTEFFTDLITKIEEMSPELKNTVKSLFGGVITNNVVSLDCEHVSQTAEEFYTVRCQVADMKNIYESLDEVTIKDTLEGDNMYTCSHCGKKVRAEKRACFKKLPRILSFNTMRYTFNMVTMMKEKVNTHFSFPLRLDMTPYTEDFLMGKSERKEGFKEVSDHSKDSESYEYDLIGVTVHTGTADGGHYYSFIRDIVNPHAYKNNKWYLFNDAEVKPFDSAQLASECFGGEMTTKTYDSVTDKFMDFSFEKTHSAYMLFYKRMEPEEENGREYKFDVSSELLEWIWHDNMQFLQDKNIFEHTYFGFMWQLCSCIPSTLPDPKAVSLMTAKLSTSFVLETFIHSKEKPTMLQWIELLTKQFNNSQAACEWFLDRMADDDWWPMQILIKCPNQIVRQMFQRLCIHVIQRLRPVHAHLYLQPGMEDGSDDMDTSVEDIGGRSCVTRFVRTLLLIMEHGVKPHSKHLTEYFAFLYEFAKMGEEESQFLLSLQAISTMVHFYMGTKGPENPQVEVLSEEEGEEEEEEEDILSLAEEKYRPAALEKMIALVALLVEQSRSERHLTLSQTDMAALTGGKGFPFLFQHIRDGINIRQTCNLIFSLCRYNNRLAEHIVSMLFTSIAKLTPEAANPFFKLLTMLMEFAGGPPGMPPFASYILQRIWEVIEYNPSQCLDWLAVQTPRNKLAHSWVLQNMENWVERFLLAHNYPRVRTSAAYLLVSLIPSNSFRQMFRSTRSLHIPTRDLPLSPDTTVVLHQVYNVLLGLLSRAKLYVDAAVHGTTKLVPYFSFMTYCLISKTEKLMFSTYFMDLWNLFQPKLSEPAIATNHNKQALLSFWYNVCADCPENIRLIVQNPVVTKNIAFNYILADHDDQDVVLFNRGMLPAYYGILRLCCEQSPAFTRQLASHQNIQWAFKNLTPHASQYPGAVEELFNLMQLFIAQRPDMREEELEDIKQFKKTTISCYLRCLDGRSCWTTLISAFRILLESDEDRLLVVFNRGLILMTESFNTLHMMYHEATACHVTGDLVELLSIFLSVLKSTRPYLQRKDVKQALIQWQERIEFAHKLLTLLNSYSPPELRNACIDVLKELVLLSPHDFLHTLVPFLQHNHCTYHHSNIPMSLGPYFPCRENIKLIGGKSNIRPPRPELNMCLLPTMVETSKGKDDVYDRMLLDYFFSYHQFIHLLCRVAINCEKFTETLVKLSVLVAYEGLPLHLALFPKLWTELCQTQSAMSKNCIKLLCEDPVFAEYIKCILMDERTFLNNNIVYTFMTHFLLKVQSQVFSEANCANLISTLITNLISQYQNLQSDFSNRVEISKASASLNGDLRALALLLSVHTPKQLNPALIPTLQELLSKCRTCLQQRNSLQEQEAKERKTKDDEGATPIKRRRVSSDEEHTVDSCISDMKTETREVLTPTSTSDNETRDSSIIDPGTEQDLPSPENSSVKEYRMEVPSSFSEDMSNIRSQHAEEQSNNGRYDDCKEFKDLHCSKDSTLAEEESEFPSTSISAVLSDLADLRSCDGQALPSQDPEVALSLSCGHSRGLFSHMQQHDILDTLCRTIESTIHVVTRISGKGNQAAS
Procedure, shortened: (§1)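 Global-median-normalised Spectronaut label-free quantities were compared by unpaired t-test, and values are average log2 ratios of fragment over vehicle. Only proteins with ≥2 unique peptides were used. HEK293T lysate (495 µg per sample) was treated in triplicate with fragment at 200 µM or vehicle for 3 h and then with Biotin-Ahx-Ub-VS at 0.5 µM final for 1 h. Labelled DUBs were then NeutrAvidin-enriched, digested with LysC and trypsin, and run by diaPASEF LC-MS/MS.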

USP36 = target: T1, USP36 (UniProt Q9P275)
T1 sequence (whole entry): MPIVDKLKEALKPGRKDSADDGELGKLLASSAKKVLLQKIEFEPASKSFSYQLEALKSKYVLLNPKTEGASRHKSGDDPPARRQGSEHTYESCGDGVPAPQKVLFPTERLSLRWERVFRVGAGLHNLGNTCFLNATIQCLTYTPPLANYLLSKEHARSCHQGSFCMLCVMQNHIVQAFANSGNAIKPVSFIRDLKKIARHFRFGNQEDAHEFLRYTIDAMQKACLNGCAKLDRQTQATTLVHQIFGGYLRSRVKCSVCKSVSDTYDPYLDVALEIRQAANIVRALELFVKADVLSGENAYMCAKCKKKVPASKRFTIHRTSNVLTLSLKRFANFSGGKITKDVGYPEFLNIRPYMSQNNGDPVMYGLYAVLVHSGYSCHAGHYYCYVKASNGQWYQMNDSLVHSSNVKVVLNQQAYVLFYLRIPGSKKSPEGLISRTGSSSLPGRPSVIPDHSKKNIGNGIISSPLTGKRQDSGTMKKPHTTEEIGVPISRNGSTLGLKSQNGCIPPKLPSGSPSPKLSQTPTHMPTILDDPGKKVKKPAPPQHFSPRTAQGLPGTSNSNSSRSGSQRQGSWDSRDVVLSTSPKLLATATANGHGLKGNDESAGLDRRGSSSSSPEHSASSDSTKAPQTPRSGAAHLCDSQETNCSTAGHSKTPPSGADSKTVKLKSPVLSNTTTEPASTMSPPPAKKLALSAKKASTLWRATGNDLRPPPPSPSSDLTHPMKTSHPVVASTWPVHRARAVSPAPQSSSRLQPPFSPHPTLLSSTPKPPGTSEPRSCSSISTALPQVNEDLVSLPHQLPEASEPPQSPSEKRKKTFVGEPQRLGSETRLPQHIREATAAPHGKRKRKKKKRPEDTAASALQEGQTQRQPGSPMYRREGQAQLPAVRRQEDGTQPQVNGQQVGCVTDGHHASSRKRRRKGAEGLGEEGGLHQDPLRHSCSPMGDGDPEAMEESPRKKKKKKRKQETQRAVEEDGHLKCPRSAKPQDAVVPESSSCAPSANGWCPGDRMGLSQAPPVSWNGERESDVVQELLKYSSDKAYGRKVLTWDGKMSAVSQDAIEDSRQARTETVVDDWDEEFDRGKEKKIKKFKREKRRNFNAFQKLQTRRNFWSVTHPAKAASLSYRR
Procedure, shortened: as §1

USP38 = target: T2, USP38 (UniProt Q8NB14)
T2 sequence (whole entry): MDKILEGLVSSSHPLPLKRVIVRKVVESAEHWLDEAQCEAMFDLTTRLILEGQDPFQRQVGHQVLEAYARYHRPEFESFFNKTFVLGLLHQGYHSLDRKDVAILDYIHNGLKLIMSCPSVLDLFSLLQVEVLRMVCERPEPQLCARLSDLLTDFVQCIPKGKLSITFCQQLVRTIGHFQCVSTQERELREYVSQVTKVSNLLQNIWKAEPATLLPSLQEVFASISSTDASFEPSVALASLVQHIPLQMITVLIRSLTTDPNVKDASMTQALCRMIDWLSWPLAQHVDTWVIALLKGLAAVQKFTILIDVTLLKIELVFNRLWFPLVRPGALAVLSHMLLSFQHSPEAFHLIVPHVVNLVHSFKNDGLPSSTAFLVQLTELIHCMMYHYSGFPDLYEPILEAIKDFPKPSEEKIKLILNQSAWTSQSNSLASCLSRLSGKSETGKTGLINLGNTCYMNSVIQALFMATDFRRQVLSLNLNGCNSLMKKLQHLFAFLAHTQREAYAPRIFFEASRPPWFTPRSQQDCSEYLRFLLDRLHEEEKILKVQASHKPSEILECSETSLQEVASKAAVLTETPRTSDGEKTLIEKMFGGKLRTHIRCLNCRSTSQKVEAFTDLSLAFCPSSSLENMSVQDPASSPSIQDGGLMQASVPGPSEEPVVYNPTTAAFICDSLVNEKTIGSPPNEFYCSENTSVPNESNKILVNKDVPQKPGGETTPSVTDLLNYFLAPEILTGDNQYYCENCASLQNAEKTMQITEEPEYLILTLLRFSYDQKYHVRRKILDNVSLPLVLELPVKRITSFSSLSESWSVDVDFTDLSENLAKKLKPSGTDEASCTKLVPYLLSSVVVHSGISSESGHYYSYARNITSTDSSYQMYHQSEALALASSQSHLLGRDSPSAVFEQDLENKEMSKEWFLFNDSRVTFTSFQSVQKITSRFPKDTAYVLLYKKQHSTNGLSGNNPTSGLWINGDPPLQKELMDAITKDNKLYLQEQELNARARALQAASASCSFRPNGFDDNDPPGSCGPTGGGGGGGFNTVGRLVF
Procedure, shortened: as §1

USP39 = target: T3, USP39 (UniProt Q53GS9)
T3 sequence (whole entry): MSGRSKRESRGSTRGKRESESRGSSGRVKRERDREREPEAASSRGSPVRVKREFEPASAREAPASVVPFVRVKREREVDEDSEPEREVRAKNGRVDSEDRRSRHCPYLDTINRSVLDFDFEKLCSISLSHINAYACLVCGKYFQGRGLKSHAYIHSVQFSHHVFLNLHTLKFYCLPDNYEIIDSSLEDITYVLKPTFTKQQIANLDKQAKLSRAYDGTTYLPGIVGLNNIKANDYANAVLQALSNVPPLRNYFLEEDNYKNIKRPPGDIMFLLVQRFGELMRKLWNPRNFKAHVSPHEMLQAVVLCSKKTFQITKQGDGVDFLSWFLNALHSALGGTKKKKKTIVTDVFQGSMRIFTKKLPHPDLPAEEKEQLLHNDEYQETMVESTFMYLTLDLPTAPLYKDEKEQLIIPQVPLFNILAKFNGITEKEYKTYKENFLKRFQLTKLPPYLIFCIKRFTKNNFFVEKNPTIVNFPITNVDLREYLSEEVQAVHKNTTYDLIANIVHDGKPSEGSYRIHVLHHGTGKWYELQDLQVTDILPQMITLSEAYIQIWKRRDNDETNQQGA
Procedure, shortened: as §1

USP4 = target: T4, USP4 (UniProt Q13107)
T4 sequence (whole entry): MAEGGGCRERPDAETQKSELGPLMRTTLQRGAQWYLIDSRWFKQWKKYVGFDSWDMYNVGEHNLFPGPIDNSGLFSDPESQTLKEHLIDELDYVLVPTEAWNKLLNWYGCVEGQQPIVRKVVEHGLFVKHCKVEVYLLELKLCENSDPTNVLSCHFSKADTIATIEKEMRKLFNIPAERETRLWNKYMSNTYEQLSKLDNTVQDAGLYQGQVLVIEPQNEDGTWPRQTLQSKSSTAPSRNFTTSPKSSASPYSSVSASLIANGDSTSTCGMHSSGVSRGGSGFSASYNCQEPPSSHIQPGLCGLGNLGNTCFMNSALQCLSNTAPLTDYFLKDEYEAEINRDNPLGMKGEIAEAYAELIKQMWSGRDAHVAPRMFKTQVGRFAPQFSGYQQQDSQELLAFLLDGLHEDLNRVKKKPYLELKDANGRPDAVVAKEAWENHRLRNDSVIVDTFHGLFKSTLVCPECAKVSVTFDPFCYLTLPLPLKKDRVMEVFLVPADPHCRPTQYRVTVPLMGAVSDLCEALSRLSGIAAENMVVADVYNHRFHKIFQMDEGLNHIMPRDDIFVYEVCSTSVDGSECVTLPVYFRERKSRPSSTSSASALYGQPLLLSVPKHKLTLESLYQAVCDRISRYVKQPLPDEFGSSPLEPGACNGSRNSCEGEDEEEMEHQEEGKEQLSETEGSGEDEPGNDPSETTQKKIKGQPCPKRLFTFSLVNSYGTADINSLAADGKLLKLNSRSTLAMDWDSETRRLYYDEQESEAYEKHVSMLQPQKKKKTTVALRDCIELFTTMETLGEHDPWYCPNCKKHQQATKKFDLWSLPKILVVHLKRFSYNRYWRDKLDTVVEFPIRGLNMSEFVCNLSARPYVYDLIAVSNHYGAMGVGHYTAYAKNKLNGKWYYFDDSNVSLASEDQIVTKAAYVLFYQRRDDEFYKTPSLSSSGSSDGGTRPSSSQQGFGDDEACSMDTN
Procedure, shortened: as §1

Measured: log2 ratio of Biotin-Ahx-Ub-VS probe labelling

Cl.Cn1cnc2cc(CNC(=O)CCl)ccc21
inactive: USP34 -0.0912 | USP36 -0.188 | USP38 -0.21 | USP39 -0.337 | USP4 -0.0327
